Assay results published in PubChem BioAssay (NCI).
About 83,000 compounds went through this panel and 20% of them were active in at least one assay; those are over-represented in the sample as a whole.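 In brief: 96-well plates, 48 h treatment, single concentration, percent growth endpoint.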 Active and inactive are the calls of the source. The calls were made as follows: active = growth percent below 10; inactive = the rest.

Key:
Assay in all cases: NCI-60 one-dose screen, 48 h (100 = growth as untreated, 0 = no growth, -100 = all killed)
Conditions in all cases: 10 µM unless noted
[1] = system: NCI-H23 lung
[2] = system: NCI-H226 lung
[3] = system: NCI-H322M lung
[4] = system: HOP-62 NSCLC
[5] = system: NCI-H460 lung
[6] = system: NCI-H522 lung
[7] = system: A549/ATCC NSCLC
[8] = system: 786-0 renal
[9] = system: COLO 205 colon
[10] = system: DU-145 prostate
[11] = system: K-562 leukemia
[12] = system: MALME-3M melanoma
[13] = system: MDA-MB-231 breast
[14] = system: RXF 393 renal
[15] = system: SF-268 CNS
[16] = system: SF-539 CNS
[17] = system: UACC-257 melanoma
[18] = system: M14 melanoma
[19] = system: HCT-15 colon
[20] = system: SF-295 CNS

Measured: growth

COc1ccc(-c2nnc(COc3ccc(NC(=O)Nc4cc(C(F)(F)F)cc(C(F)(F)F)c4)cc3F)o2)cc1
active: [1] -11% | [2] 7.41% | [5] 4.82% | [6] -17.8% | [7] 3.87% | [9] -40.7% | [11] 9.15% | [12] -16.5% | [13] -22.6% | [17] 0.873%
inactive: [3] 23.4% | [4] 12.3% | [8] 16.2% | [10] 12.4% | [14] 16.3% | [15] 18.8% | [16] 20.3% | [18] 18% | [19] 10%

NNC(=O)NO
inactive: [1] 98.6% | [2] 103% | [3] 93% | [4] 88.9% | [5] 105% | [6] 86% | [7] 101% | [8] 98.5% | [9] 111% | [10] 109% | [11] 94.8% | [12] 98.6% | [13] 122% | [14] 115% | [15] 104% | [16] 104% | [17] 112% | [18] 102% | [19] 102%

CCN(CC)c1ccc(N=Nc2cc(Cl)ccc2Cl)c(NC(=O)CCC(=O)O)c1
inactive: [1] 101% | [2] 98.1% | [3] 111% | [4] 86.6% | [5] 108% | [6] 106% | [7] 101% | [8] 108% | [9] 106% | [10] 108% | [11] 98.8% | [12] 91.8% | [13] 81.4% | [14] 116% | [15] 105% | [16] 79.9% | [17] 117% | [18] 101% | [19] 89.5%

CN(C(=O)c1ccccc1)N(C)C(=O)c1ccccc1
inactive: [1] 110% | [2] 112% | [3] 96.6% | [4] 94.7% | [5] 109% | [6] 102% | [7] 103% | [8] 100% | [9] 102% | [10] 121% | [11] 107% | [12] 94.4% | [13] 107% | [14] 122% | [15] 116% | [16] 108% | [17] 113% | [18] 99.2% | [19] 111%

CC[C@]1(O)CC2CN(CCc3c([nH]c4ccccc34)[C@@](C(=O)OC)(c3cc4c(cc3OC)N(C)[C@H]3[C@@](O)(C(=O)OC)[C@H](OC(C)=O)[C@]5(CC)C=CCN6CC[C@]43[C@@H]65)C2)C1 (some centres not stated)
inactive: [1] 16.1% | [2] 48.9% | [3] 54.4% | [4] 31.7% | [7] 17.2% | [8] 13.8% | [12] 38.4% | [14] 25.9% | [20] 12.2% | [17] 61.9%
active: [5] 2.54% | [6] -17.9% | [9] -50.7% | [10] -39.8% | [11] 7.74% | [13] 5.18% | [15] 4.83% | [18] -15.6% | [19] 6.5%

COc1cc2c(cc1OCCCOc1ccc(-c3cc4ccccc4c4ccccc34)cc1)N=C[C@@H]1CCCN1C2=O
active: [1] -39.3% | [2] -78.7% | [3] -69.4% | [4] -45% | [5] -45.2% | [6] -43.9% | [7] -17.4% | [8] -79.9% | [9] -0.637% | [10] -35.6% | [12] -57.9% | [13] -71.2% | [14] -49.6% | [15] -61.2% | [20] -64.6% | [16] -57.6% | [18] -34.2% | [19] -64%
inactive: [11] 10.5%

Cc1cc(C)n2nc(SCC(=O)Nc3sc4c(c3C(N)=O)CCC4)nc2n1
inactive: [1] 101% | [2] 87.1% | [3] 99.7% | [4] 93.7% | [5] 116% | [6] 94% | [7] 146% | [8] 96.4% | [9] 118% | [10] 101% | [11] 119% | [12] 106% | [13] 99.2% | [14] 117% | [15] 113% | [20] 101% | [16] 90.8% | [18] 102% | [19] 108%

COC(=O)[C@]12CC[C@@H](C)[C@H](C)[C@@H]1C1=CC[C@@H]3[C@@]4(C)C=C(O)C(=O)[C@@]5(C)COC(=C54)C[C@@]3(C)[C@]1(C)CC2
active: [1] -73.1% | [2] -48.9% | [3] -25.3% | [4] -50.8% | [5] -66.2% | [6] -70.2% | [7] -59.5% | [8] -89.5% | [9] -63.9% | [10] -80.7% | [11] -97.8% | [12] -59% | [13] -52.7% | [14] -82.4% | [15] -45.3% | [20] -57.4% | [16] -91.4% | [18] -63.2% | [19] -82.3%

CCC(=O)Nc1ccccc1C#C/C=C\C#Cc1ccccc1C(F)(F)F
inactive: [1] 57.3% | [2] 52.5% | [3] 37.4% | [4] 54.5% | [5] 10.2% | [6] 68.2% | [7] 64.2% | [8] 50.5% | [9] 59.4% | [10] 40% | [11] 43.4% | [12] 54.4% | [13] 55.6% | [14] 42.8% | [15] 67.8% | [20] 28.8% | [16] 55% | [18] 40.5% | [19] 56.3%

N#CCCN(CCO)c1ccccc1
inactive: [1] 104% | [2] 94.6% | [3] 93.7% | [4] 95% | [5] 105% | [6] 80.6% | [7] 98.9% | [8] 96.2% | [9] 104% | [10] 116% | [11] 98.3% | [12] 96.8% | [13] 106% | [14] 105% | [15] 111% | [16] 104% | [17] 99.8% | [18] 102%

N#Cc1cnc2cc(OC[C@H](O)CO)c(NC(=O)CC3CSSC3)cc2c1Nc1ccc(OCc2cccc(F)c2)c(Cl)c1
inactive: [19] 27.3%
active: [1] -73.4% | [2] -62.3% | [3] -85.4% | [4] -60.8% | [5] -70.7% | [6] -68.3% | [7] -69.3% | [8] -63.2% | [9] -79.4% | [10] -93.5% | [11] -100% | [12] -67% | [13] -54.9% | [14] -86.1% | [15] -56.3% | [20] -82.1% | [16] -85.8% | [18] -66.8%

CCC(C)CC(C)C(=O)c1c(O)ccn(O)c1=O (configuration not stated)
active: [16] 5.81%
inactive: [1] 25.2% | [2] 95.8% | [3] 52.5% | [4] 24% | [5] 23.7% | [6] 33.2% | [7] 22.6% | [8] 70% | [9] 108% | [10] 42.7% | [11] 18.2% | [12] 42.1% | [13] 45.3% | [14] 35.4% | [15] 26.4% | [17] 27.1% | [18] 15.5% | [19] 25.3%

Nc1ccc(S(=O)(=O)Nc2ncccn2)cc1
inactive: [1] 114% | [2] 100% | [3] 120% | [4] 108% | [5] 108% | [6] 106% | [7] 100% | [8] 107% | [9] 114% | [10] 104% | [11] 104% | [12] 118% | [13] 98.6% | [14] 118% | [15] 108% | [20] 104% | [17] 105% | [18] 115% | [19] 99.1%

O=C1/C(=N/O)CCc2ccccc21
inactive: [1] 98.1% | [2] 101% | [3] 102% | [4] 91.5% | [5] 92.6% | [6] 94% | [7] 103% | [8] 111% | [9] 100% | [10] 100% | [11] 19.4% | [12] 91.7% | [13] 79.7% | [14] 96.7% | [15] 91% | [16] 88.5% | [17] 90.7% | [18] 104% | [19] 102%

Cc1cc(C(C)(C)C)cc(C)c1CC1=NCCN1
inactive: [1] 99% | [2] 89.2% | [3] 102% | [4] 109% | [5] 118% | [6] 106% | [7] 104% | [8] 96.9% | [9] 92.6% | [10] 107% | [11] 90.4% | [12] 99.2% | [13] 109% | [14] 107% | [15] 100% | [20] 96.3% | [17] 106% | [18] 107% | [19] 102%

CCCCCCCC/C=C/CCCCCCCC1=NC(C)(C)CN1CCO
inactive: [1] 47.1% | [2] 83.3% | [3] 50.8% | [7] 24.7% | [8] 32.3% | [10] 64.5% | [12] 64.9% | [15] 46% | [20] 30.2% | [17] 20.1%
active: [4] 6.19% | [5] -39.5% | [6] -45.2% | [9] -63.9% | [11] -51.6% | [13] 9.49% | [14] -23.4% | [16] -5.97% | [19] -34.9%

COc1cccc(C2C(C#N)=C(N)Oc3cc(OC)ccc32)c1 (configuration not stated)
active: [5] 7.42% | [6] -38.4% | [9] -73.4% | [10] -15.2% | [11] -4.51% | [13] -15.4% | [16] -13.3%
inactive: [1] 16.2% | [2] 72.6% | [3] 32.6% | [4] 24.6% | [7] 15.6% | [8] 29.9% | [12] 36.6% | [14] 26.9% | [15] 18.3% | [17] 59.2% | [18] 12.6% | [19] 10.4%
